From PubChem BioAssay (NCATS)
“And” between values parts separate entries of the source, which are not always exact repeats. Equal entries are not always repeated. Inconclusive results are not listed. The source made the active and inactive calls. Unless noted, calls come from the whole dose curve; as a rule, active = well fitted curve in the direction sought with a large enough effect; inconclusive = small, poorly fitted or top-dose-only effect, or another doubt; inactive = no such curve, though single readings can be large; an effect the other way counts as inactive or inconclusive.

How the values were obtained:
[1] = target: Hexokinase-4 (Homo sapiens) + Glucokinase regulatory protein (Homo sapiens) (UniProt P35557+Q14397); test: qHTS assay for inhibitors of recombinant human GCK-GKRP interaction: HTRF assay (AID 743207);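 note: 0% = DMSO with GCK present and -100% = DMSO wells lacking GCK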
Method in brief: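 GST-GCK and FLAG-GKRP (5 nM each) were combined with 2 uM S6P in pH 7.1 Hepes/MgCl2/KCl/DTT buffer, then compound and anti-FLAG XL665/anti-GST K antibodies were added. After 60 min at room temperature, HTRF 665/615 nm emission was read.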

[2] = qHTS Assay for Identifying Gametocytocidal Compounds (AID 743244); note: potency is the fitted concentration of half-maximal effect;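 for max response: % is set by controls: 0 for no effect and ±100 for the full control effect; actives lower the fluorescent signal which means gametocytes are killed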; details: P. falciparum 3D7 stage III-V gametocytes, alamarBlue, 72 h; max response: stronger effect = lower value
Method in brief: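 In this qHTS viability screen, late-stage 3D7 gametocytes are incubated with compound for 72 h, then with alamarBlue for 24 h; reduced resorufin fluorescence marks killing.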

[3] = qHTS profiling of the MIPE4 collection as inhibitors of Plasmodium falciparum (3D7) proliferation (AID 743344; call rule not given here;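 note: scaled between DMSO vehicle wells and 0.29 µM artemisinin as full inhibition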); details: P. falciparum 3D7 in erythrocytes, SYBR Green DNA fluorescence, 72 h; at 28.5 µM (top of the series) unless noted
Method in brief: (§1)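 Erythrocytes infected with P. falciparum (0.3% parasitemia, 2.5% hematocrit) incubated with compounds 72 h at 37 C, 5% CO2. Lysis with saponin/Triton buffer containing SYBR Green I, overnight at room temperature in the dark; DNA fluorescence (485/535 nm) normalised to 0.29 uM artemisinin and DMSO.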

[4] = qHTS profiling of the MIPE4 collection as inhibitors of Plasmodium falciparum (DD2) proliferation (AID 743345; call rule not given here); details: P. falciparum Dd2 in erythrocytes, SYBR Green DNA, 72 h; at 28.5 µM (top of the series) unless noted
Method in brief: as §1

[5] = qHTS profiling of the MIPE4 collection as inhibitors of Plasmodium falciparum (DD2) proliferation (Rep 2) (AID 743346; call rule not given here); details: P. falciparum Dd2 in erythrocytes, SYBR Green DNA, 72 h; at 28.5 µM (top of the series) unless noted
Method in brief: as §1

[6] = qHTS profiling of the MIPE4 collection as inhibitors of Plasmodium falciparum (HB3) proliferation (AID 743347; call rule not given here;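 note: plate controls were DMSO vehicle wells for no effect and artemisinin wells for full effect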); details: P. falciparum HB3 in erythrocytes, SYBR Green DNA, 72 h; at 28.5 µM (top of the series) unless noted
Method in brief: as §1

[7] = High-throughput drug toxicity screening in the BPDCN cell line Gen2.2 (AID 1224824; call rule not given here;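 note: cells exposed to compounds for 48 h before reading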); details: Gen2.2 BPDCN cells; at 45.8 µM (top of the series) unless noted
Method in brief: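 Gen2.2 cells (500/well) in phenol red-free RPMI with 10% FBS were exposed to compounds for 48 h at 37 °C, 5% CO2. Viability was read by CellTiter-Glo luminescence and normalized to DMSO (100%) and 9.2 uM bortezomib (0%).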

[8] = High-throughput drug toxicity screening in the BPDCN cell line Cal-1 (AID 1224825; call rule not given here); details: Cal-1 BPDCN cell viability, qHTS; at 45.8 µM (top of the series) unless noted
Method in brief: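 Cal-1 cells, 500 per well in phenol-red-free RPMI with 10% FBS, exposed to compounds for 48 hours at 37C, 5% CO2. Viability read by CellTiter-Glo luminescence; percent activity normalized to DMSO (100%) and 9.2 uM bortezomib final (0%).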

[9] = qHTS assay for measurement of the activity of small molecule inhibitors on Zika virus induced Caspase-3 activity in human iPSC derived neural progenitor cells (hNPCs) (AID 1224857); note: nearly all actives have a fitted effect of over 65% in size; note: potency is the fitted concentration of half-maximal effect
Method in brief: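 In medium with heparin 2 ug/ml and cyclopamine 2 uM, hNPCs (350 cells/well) received compound for one hour and then Zika virus at 2 FFU/cell; caspase activity was measured by Caspase-Glo 3/7 luminescence 6 h post-infection.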

[10] = qHTS assay for measurement of the activity of small molecule inhibitors on Zika virus induced Caspase-3 activity in human astrocytoma cells (AID 1224859); note: potency is the fitted concentration of half-maximal effect
Method in brief: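 A cell-based luminescent caspase-3/7 assay used SNB-19 cells infected with ZIKV (2 FFU/cell) for 6 h following 1 h compound pretreatment.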

[11] = qHTS Screen of the MIPE 4.0 Collection Against Ewings Sarcoma (RDES) (AID 1259252); note: nearly all actives have a fitted effect of over 35% in size; note: potency is the fitted concentration of half-maximal effect
Method in brief: (§2)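 Viability screen: 48 h incubation at 37C, 95% humidity, 5% CO2 with serially titrated compound, followed by CellTiter-Glo readout.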

[12] = qHTS Screen of the MIPE 4.0 Collection Against Ewings Sarcoma (TC71) (AID 1259253); note: nearly all actives have a fitted effect of over 40% in size; note: potency is the fitted concentration of half-maximal effect
Method in brief: as §2

[13] = qHTS Screen of the MIPE 4.0 Collection Against Ewings Sarcoma (EW8) (AID 1259255); note: nearly all actives have a fitted effect of over 35% in size; note: potency is the fitted concentration of half-maximal effect;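 for viability: 100% = DMSO-treated cells and 0% = medium-only wells without cells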
Method in brief: as §2

[14] = qHTS assay for cell viability of HEK293 cells (AID 743288); details: ATP luminescence (CellTiter-Glo), 18 h; max response: stronger effect = lower value; note: nearly all actives have a fitted effect of over 50% in size; note: potency is the fitted concentration of half-maximal effect; for max response: % is set by controls: 0 for no effect and ±100 for the full control effect
Method in brief: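 Parental HEK293 cells were seeded at 2,000 cells/well, rested at least 5 h at 37 C, then exposed to compounds in DMSO for 18 h at 37 C. Viability was read as ATP-dependent luciferase luminescence after 30 min at room temperature.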

[15] = qHTS assay for cell viability of the p53RE-bla HCT-116 cell line (AID 743292); note: % is set by controls: 0 for no effect and ±100 for the full control effect; nearly all actives have a fitted effect of over 55% in size
Method in brief: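 CellSensor p53RE-bla HCT-116 cells, 4,000/well, preincubated 5 h at 37 C, then exposed to compounds in DMSO for 16 h at 37 C. Viability read as CellTiter-Glo luminescence (intracellular ATP) after 30 min at room temperature.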

[16] = qHTS profiling for inhibitors of Plasmodium falciparum (3D7) proliferation (AID 743322; call rule not given here;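 note: infected erythrocytes exposed to compound for 72 h before lysis; 100% = DMSO vehicle wells and 0% = 0.29 µM artemisinin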); details: P. falciparum 3D7 proliferation; at 28.7 µM (top of the series) unless noted
Method in brief: as §1

[17] = qHTS profiling for inhibitors of Plasmodium falciparum (DD2) proliferation (AID 743323; call rule not given here); details: lower = more inhibition; at 28.7 µM (top of the series) unless noted
Method in brief: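 Parasite DNA quantified by SYBR Green fluorescence (ex 485, em 535 nm) after saponin/Triton lysis and overnight dark incubation. Cultures: 0.3% parasitemia, 2.5% hematocrit, 72 h, 37 C; data scaled between DMSO and 0.29 uM artemisinin.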

[18] = qHTS profiling for inhibitors of Plasmodium falciparum (HB3) proliferation (AID 743324); details: Plasmodium falciparum HB3 blood-stage proliferation; at 28.7 µM (top of the series) unless noted;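 note: 100% = DMSO vehicle wells and 0% = artemisinin-treated control wells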
Method in brief: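 P. falciparum HB3 grown in erythrocytes (0.3% parasitemia, 2.5% hematocrit final) with compound for 72 h at 37 C, 5% CO2. Parasite DNA detected by SYBR Green after saponin/triton lysis overnight; normalized to 0.29 uM artemisinin and DMSO.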

Chain of Hexokinase-4 (Homo sapiens) + Glucokinase regulatory protein (Homo sapiens) (P35557 whole entry, looked up): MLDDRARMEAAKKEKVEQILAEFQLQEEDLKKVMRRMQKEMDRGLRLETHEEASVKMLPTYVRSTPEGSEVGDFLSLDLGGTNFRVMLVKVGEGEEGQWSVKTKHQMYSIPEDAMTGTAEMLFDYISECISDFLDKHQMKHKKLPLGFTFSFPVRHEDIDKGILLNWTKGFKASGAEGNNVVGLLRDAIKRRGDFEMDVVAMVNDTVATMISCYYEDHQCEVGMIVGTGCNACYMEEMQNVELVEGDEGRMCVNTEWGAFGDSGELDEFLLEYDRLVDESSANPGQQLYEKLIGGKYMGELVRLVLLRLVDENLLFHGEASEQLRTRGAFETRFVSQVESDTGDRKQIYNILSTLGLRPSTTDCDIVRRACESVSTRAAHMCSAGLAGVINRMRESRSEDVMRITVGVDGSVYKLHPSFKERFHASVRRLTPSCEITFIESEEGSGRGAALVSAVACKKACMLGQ
Chain of Hexokinase-4 (Homo sapiens) + Glucokinase regulatory protein (Homo sapiens) (Q14397 whole entry, looked up): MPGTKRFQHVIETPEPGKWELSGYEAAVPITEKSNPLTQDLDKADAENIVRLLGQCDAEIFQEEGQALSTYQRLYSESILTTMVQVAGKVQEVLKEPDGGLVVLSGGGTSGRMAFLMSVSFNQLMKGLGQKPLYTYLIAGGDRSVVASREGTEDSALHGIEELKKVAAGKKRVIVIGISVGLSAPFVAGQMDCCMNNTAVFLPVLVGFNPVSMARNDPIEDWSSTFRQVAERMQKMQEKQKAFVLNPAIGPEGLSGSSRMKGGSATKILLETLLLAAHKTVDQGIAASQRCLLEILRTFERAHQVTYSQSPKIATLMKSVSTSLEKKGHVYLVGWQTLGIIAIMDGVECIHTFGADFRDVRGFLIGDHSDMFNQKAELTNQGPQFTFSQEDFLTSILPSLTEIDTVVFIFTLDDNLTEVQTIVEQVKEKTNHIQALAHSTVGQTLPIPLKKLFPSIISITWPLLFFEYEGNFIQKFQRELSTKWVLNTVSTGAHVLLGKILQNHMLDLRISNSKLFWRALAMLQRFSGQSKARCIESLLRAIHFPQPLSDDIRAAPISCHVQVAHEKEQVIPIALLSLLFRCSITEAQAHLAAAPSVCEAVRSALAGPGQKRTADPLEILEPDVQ

| SMILES | outcome [1] | max response [2] | parasite growth, % of DMSO control [3] | parasite growth remaining, % of DMSO control (lower = more inhibition) [4] | parasite growth, % of control (lower = inhibition) [5] | growth, % of control [6] | cell viability, % of control (lower = more cytotoxic) [7] | viability (% of control) [8] | Potency [9] | Potency [10] | Potency [11] | Potency [12] | Potency [13] | max response [14] | Potency [15] | remaining parasite growth % (stronger effect = lower value) [16] [%] | activity, percent of control [17] [%] | remaining proliferation (% of control), lower = more inhibition [18] [%] | Potency [2] | Potency [14] |
| --- | --- | --- | --- | --- | --- | --- | --- | --- | --- | --- | --- | --- | --- | --- | --- | --- | --- | --- | --- | --- |
| Cc1cn[nH]c1 | inactive | 28.3% (inactive) and 8.61% (inactive) | 5.44% | 10% | 6.63% | 8.35% | 120% | 55.7% | inactive | inactive | 0.0074 µM (active) | 0.0469 µM (active) | 0.059 µM (active) | – | – | – | – | – | – | – |
| O=C(Nc1nc2ccccc2n1CCN1CCOCC1)c1cccc([N+](=O)[O-])c1 | inactive | – | – | – | 17.9% | – | 43.3% | 4.89% | inactive | inactive | 20.9 µM (active) | 23.5 µM (active) | 20.9 µM (active) | – | – | – | – | – | – | – |
| O=c1[nH]cnc2[nH]ncc12 | inactive | – | – | – | – | – | 124% | 101% | inactive | inactive | inactive | inactive | inactive | 10.5% (inactive) | inactive | – | – | – | – | – |
| CCN(CC)CCCC(C)Nc1ccnc2cc(Cl)ccc12 (stereo not given) | inactive | – | 19.3% | 10.1% | 15.1% | 41.8% | 103% | 21.4% | inactive | inactive | inactive | inactive | inactive | – | – | 0.37 | 2.54 | 0.178 | – | – |
| O=c1n(CCCN2CCN(c3cccc(Cl)c3)CC2)nc2ccccn12 | inactive | – | 60.5% | 82.9% | – | 92.5% | 165% | 100% | inactive | inactive | inactive | inactive | inactive | – | – | – | – | – | – | – |
| CS(=O)(=O)c1ccc(C(=O)Nc2ccc(Cl)c(-c3ccccn3)c2)c(Cl)c1 | – | 15% (inactive) | 66.9% | 93.4% | – | 92.4% | 312% | 65.3% | inactive | inactive | inactive | inactive | inactive | – | – | 105 | 101 | 103 | – | – |
| O=C(O)COCCN1CCN(C(c2ccccc2)c2ccc(Cl)cc2)CC1 (stereo not given) | inactive | -12% (inactive) and 28.9% (inactive) | 82.3% | 104% | 72.8% | 91% | 178% | 124% | inactive | inactive | inactive | inactive | inactive | – | – | – | – | – | – | – |
| CCc1cc(Nc2nccc(-c3c(-c4ccc(OC)c(C(=O)Nc5c(F)cccc5F)c4)nc4ccccn34)n2)c(OC)cc1N1CCC(N2CCN(S(C)(=O)=O)CC2)CC1 | – | – | 4.93% | 6.42% | – | 4.27% | 179% | 79.3% | inactive | inactive | 26.4 µM (active) | 18.7 µM (active) | 18.7 µM (active) | – | – | -0.479 | 0.369 | -0.677 | 3.72 µM (active) | – |
| Cc1c(CCOc2ccc(C(=O)O)cc2)c2cc(Cl)ccc2n1C(c1ccccc1)c1ccccc1 | – | 6.58% (inactive) | 30.6% | 70.3% | 41.9% | 63.5% | 222% | 96.5% | inactive | inactive | 18.7 µM (active) | 16.6 µM (active) | 14.8 µM (active) | – | – | 84.7 | 81.3 | 23.4 | – | – |
| Cn1cnc([N+](=O)[O-])c1Sc1ncnc2nc[nH]c12 | inactive | – | 47.3% | 87.7% | – | 45.9% | 16.2% | 93.1% | inactive | inactive | 2.64 µM (active) | 1.18 µM (active) | 4.69 µM (active) | – | – | – | – | – | 39.8 µM (active) and 1.26 µM (active) | 4.47 µM (active) and 5.01 µM (active) |
| C[C@]12CC[C@H](O)CC1=CC[C@@H]1[C@H]2CC[C@]2(C)C(c3cccnc3)=CC[C@H]12 | – | – | 7.02% [at 9.64 µM] | 10% [at 9.64 µM] | 24.8% [at 9.64 µM] | 9.4% [at 9.64 µM] | 60.5% [at 23.2 µM] | 98.4% [at 23.2 µM] | inactive | inactive | inactive | inactive | inactive | – | – | -0.476 | 1.24 | 24.9 | – | – |
| c1ccc([C@H]2CN3CCSC3=N2)cc1 | inactive | – | 92.1% | 98.3% | – | 95.1% | 200% | 116% | inactive | inactive | inactive | inactive | inactive | – | – | – | – | – | – | – |
| Nc1nc2c(ncn2COCCO)c(=O)[nH]1 | inactive | 17.4% (inactive) and 18.4% (inactive) | 96.7% | 97.6% | – | 99.6% | 126% | 34.4% | inactive | inactive | inactive | inactive | inactive | – | – | – | – | – | – | – |
| CCOC(=O)N1CCC(=C2c3ccc(Cl)cc3CCc3cccnc32)CC1 | inactive | – | 14.5% | 56.2% | – | 13.8% | 186% | 87.3% | inactive | inactive | 26.4 µM (active) | 26.4 µM (active) | 26.4 µM (active) | – | – | – | – | – | – | – |
| COc1ccc(CC2=NN3C([C@@H](CCc4ccccc4)[C@@H](C)O)=NC(C)C3C(=O)N2)cc1OC (stereo not given in full) | – | -6.02% (inactive) | 87.2% | 99.9% | 46.9% | 82% | 276% | 115% | 9.35 µM (active) | 10.5 µM (active) | inactive | inactive | inactive | – | – | 71.5 | 64.6 | 17.1 | – | – |
